Source: the supplement of paper PMC6555819

Experiments:
Experiment in all cases: PBM binding z-score (relative to random genomic background probes); higher = stronger binding; sequences stand for … in GC…GCGATTGACAGCGTAGAATGAAGG
[1] = test system: PPARg:RXRa DBDmut IVT, anti-RXR (DBD mutation: RXRa K156A/R161A, NR concentration 270 nM, RXRa partner concentration 90 nM)
Summary of the method: (§1)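 Custom Agilent 4×180K protein-binding microarrays carried double-stranded probes. Their 34-nt variable regions held direct-repeat seeds, single-nucleotide variants, half-site ablations and random human genomic background sequences. Arrays were incubated 1 h with ligand-free nuclear receptor dimers in PBS pH 7.4, 2% milk, 0.02% Triton X-100, 1 mM DTT, 0.2 mg/mL BSA and 0.4 mg/ml salmon testes DNA. Antibodies against each partner (one per run) detected binding, and scanned fluorescence was regression-normalized. Binding z-scores use random background probes as reference.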

[2] = test system: PPARg:RXRa IVT, anti-PPARg (NR concentration 270 nM, RXRa partner concentration 90 nM)
Summary of the method: as §1

[3] = test system: PPARg DBDmut:RXRa IVT, anti-PPARg (DBD mutation: PPARg1 K132A/R137A, NR concentration 270 nM, RXRa partner concentration 90 nM)
Summary of the method: as §1

[4] = test system: PPARg DBDmut IVT, anti-PPARg (DBD mutation: PPARg1 K132A/R137A, NR concentration 270 nM)
Summary of the method: as §1

[5] = test system: PPARg homodimer (NR concentration 180 nM)
Summary of the method: as §1

[6] = test system: PXR:RXRa (NR concentration 270 nM, RXRa partner concentration 90 nM)
Summary of the method: as §1

[7] = test system: PXR homodimer (NR concentration 270 nM)
Summary of the method: as §1

[8] = test system: RARa:RXR (NR concentration 270 nM, RXRa partner concentration 90 nM)
Summary of the method: as §1

[9] = test system: RARa homodimer (NR concentration 270 nM)
Summary of the method: as §1

[10] = test system: RARb:RXRa (NR concentration 270 nM, RXRa partner concentration 90 nM)
Summary of the method: as §1

Row | Sequence | PBM binding z-score [1] | PBM binding z-score [2] | PBM binding z-score [3] | PBM binding z-score [4] | PBM binding z-score [5] | PBM binding z-score [6] | PBM binding z-score [7] | PBM binding z-score [8] | PBM binding z-score [9] | PBM binding z-score [10]
1 | TTACCAAGGTGAAAGGTGGTTGATGCACGCCTTG | 3.12 | 3.55 | -0.573 | -0.258 | 0.847 | 0.419 | -0.541 | 1.35 | 0.211 | 1.5
2 | TCATATAGGAAAACAGGTGAAAGTCCGTAAGTTA | 2.83 | 1.11 | 0.0218 | 0.116 | 0.804 | 0.845 | 0.476 | 1.14 | 1.74 | 0.355
3 | TCTGCTAGGACAACGATGGTCAGCTAATCTGCTA | 0.636 | -0.317 | -0.808 | -0.587 | -1.47 | -0.66 | -1.33 | -0.497 | -0.832 | 0.175
4 | GCTGCTAGCTCAACTGATGGTCAGCTAAAGCTCG | -0.64 | -0.817 | -1.66 | -1.33 | -1.88 | -0.933 | -1.77 | -1.22 | -1.08 | -0.407
5 | ACAGACAGGTGGTGAAGGTAACTCAGGCTATCAT | -0.597 | 0.0629 | -0.371 | -0.55 | 0.0722 | -0.271 | 0.0248 | -0.15 | 0.517 | -0.142
6 | TCTCGGAGGACACGAAAGGTCAGATCTCGACATC | 2.03 | 1.5 | -0.0755 | -0.793 | 2.23 | 3.88 | 0.563 | 3.78 | 0.369 | 4.15
7 | ATCGAAAGGTCGAGGGGAGTATAGAGAAAGGGAA | 0.44 | 1.72 | 1.88 | 1.27 | 1.83 | 2.27 | 0.897 | 3.24 | 1.45 | 3.97
8 | TAGCCTAGGTCATGCGGTCCAGTATAGTGTCGGC | 1.68 | 3.01 | -0.501 | 0.0737 | 0.743 | 1.77 | 0.0796 | 2.22 | -0.726 | 3.79
9 | TCTCGGAGGACACGAAAGGTCAGAGCACGACATC | 1.29 | 1.57 | 0.69 | -0.292 | 4.15 | 4.24 | 0.7 | 4.89 | 2.34 | 4.09
10 | ATATGTAGGTTACATCCGGGTGATTCAGGCTATG | 6.76 | 7.32 | 2.76 | 2.26 | 1.49 | 0.723 | 0.414 | 0.999 | 0.428 | 1.05
11 | TCTCGTAGGACACGAAGGTCAGAGCTTTCCAGAG | 1.67 | 1.28 | -0.564 | -1.07 | 0.78 | 1.35 | -0.171 | 1.75 | -0.101 | 2.89
12 | CGAACTAGGTCATTGACAGGACAGTGAATAGTAA | 8.1 | 8.32 | 2.23 | 1.53 | 1.77 | 1.89 | 0.245 | 2.44 | 0.499 | 3.79
